Assay results reported in PubChem BioAssay.
For part of these data: Potency and affinity values are given separately. Calls of active or inactive are those of the source. Unless noted, no rule for the calls is given here.

How the values were obtained:
[1] = antimalarial activity against Dd2 strain (AID 2302;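 active = growth inhibition above 50% at the single 2 µM test dose, taken to imply half-maximal potency below 2 µM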;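 also: 0% = DMSO untreated growth and 100% = chloroquine plus artemisinin killed control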); conditions: P. falciparum Dd2 in RBCs, LDH growth readout, 72 h; at 2 µM; active compounds read high
[2] = human hepatoma cell viability loss – ATP luminescence, cytotoxicity control for P. falciparum antimalarial project, primary screen (AID 2303;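 active = inhibition above 50%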;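 also: 0% = DMSO wells and 100% = digitonin-killed cells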); conditions: HepG2 viability, 24-48 h, at 10 µM, active compounds read high
[3] = molecular target: L-lactate dehydrogenase (Plasmodium falciparum (isolate CDC / Honduras)) (UniProt Q27743); experiment: PfLDH activity inhibition – cell lysate, 3D7 strain, counter-screen for P. falciparum growth inhibition project (AID 2304);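 also: 0% = vehicle and 100% = reference inhibitor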; conditions: P. falciparum 3D7 crude extract, LDH APAD/NBT absorbance; at 2 µM; active compounds read high
L-lactate dehydrogenase (Plasmodium falciparum (isolate CDC / Honduras)), sequence (Q27743 whole entry, looked up): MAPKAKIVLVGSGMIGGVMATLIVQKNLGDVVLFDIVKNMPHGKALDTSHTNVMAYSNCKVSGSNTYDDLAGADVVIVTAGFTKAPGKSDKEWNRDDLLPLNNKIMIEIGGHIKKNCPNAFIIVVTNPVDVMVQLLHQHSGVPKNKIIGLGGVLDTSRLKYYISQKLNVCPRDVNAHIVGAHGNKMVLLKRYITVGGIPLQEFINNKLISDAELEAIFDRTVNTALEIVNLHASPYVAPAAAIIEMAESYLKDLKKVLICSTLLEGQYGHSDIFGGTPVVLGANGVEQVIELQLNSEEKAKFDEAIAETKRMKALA

[4] = inhibition of 3D7 malaria parasite growth – strain 3D7 (AID 2306);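 also: 0% = DMSO wells and 100% = chloroquine plus artemisinin control wells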; conditions: P. falciparum 3D7 erythrocytic growth, LDH absorbance, 72 h; at 2 µM; active compounds read high
[5] = molecular target: Calcium-dependent protein kinase 1 (Plasmodium falciparum (isolate 3D7)) (UniProt P62344); experiment: PfCDPK1 kinase inhibitors, biochemical, TCAMS library (AID 1159585; cut-off not given, nearly all actives have IC50 up to about 0.98 µM;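 also: inhibitors leave more ATP so luminescence rises with inhibition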); conditions: recombinant PfCDPK1, Kinase-Glo ATP depletion luminescence
Calcium-dependent protein kinase 1 (Plasmodium falciparum (isolate 3D7)), sequence (P62344 whole entry, looked up): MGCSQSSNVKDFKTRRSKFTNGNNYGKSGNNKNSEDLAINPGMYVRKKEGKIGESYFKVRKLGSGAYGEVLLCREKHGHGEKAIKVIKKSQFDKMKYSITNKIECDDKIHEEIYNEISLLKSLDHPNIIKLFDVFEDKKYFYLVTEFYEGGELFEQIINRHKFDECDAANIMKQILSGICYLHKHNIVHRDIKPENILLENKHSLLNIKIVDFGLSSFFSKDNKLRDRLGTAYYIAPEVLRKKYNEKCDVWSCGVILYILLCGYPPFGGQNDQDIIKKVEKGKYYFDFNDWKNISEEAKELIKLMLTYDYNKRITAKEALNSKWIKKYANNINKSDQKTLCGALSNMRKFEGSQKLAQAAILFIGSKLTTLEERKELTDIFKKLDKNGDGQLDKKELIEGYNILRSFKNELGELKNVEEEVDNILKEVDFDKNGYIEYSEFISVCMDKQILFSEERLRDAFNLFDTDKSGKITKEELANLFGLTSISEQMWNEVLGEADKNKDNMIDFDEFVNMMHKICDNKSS

[6] = molecular target: Plasmodium falciparum protein kinase 6 (PK6, PF3D7_1337100) (UniProt Q8IDW1); experiment: PfPK6 kinase inhibitors, biochemical, TCAMS library (AID 1159586); conditions: recombinant PfPK6, Kinase-Glo ATP depletion luminescence
Plasmodium falciparum protein kinase 6 (PK6, PF3D7_1337100), sequence (Q8IDW1 1-305): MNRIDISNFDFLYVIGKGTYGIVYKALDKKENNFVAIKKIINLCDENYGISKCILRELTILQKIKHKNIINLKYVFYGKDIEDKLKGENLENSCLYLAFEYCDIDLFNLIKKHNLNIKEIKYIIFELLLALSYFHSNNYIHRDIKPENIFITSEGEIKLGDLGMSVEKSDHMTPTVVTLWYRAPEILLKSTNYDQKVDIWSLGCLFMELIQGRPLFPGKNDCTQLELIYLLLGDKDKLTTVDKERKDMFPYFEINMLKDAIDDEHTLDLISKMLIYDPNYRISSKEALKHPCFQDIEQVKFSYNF

[7] = molecular target: Protein kinase 7 (PK7), Plasmodium falciparum 3D7 (PF3D7_0213400) (UniProt Q7YTF7); experiment: inhibition of Plasmodium PK7 catalytic activity – biochemical, TCAMS antimalarial set, Kinase-Glo luminescence (AID 1159587); conditions: recombinant PfPK7, Kinase-Glo ATP depletion luminescence
Protein kinase 7 (PK7), Plasmodium falciparum 3D7 (PF3D7_0213400), sequence (Q7YTF7 1-343): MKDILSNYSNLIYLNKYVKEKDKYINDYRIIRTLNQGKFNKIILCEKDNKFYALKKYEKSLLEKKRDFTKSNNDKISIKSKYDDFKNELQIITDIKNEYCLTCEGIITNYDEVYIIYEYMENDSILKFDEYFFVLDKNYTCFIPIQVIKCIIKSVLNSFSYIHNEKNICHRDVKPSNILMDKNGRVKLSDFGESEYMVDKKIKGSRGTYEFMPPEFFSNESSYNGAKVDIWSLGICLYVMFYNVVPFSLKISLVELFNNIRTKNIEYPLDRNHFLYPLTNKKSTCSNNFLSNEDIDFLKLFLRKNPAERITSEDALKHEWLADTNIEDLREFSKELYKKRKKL

[8] = molecular target: Calcium-dependent protein kinase 4 (Plasmodium falciparum (isolate 3D7)) (UniProt Q8IBS5); experiment: PfCDPK4 kinase inhibitors, biochemical, TCAMS library (AID 1159588; cut-off not given, nearly all actives have IC50 up to about 0.91 µM); conditions: recombinant PfCDPK4, Kinase-Glo ATP depletion luminescence
Calcium-dependent protein kinase 4 (Plasmodium falciparum (isolate 3D7)), sequence (Q8IBS5 whole entry, looked up): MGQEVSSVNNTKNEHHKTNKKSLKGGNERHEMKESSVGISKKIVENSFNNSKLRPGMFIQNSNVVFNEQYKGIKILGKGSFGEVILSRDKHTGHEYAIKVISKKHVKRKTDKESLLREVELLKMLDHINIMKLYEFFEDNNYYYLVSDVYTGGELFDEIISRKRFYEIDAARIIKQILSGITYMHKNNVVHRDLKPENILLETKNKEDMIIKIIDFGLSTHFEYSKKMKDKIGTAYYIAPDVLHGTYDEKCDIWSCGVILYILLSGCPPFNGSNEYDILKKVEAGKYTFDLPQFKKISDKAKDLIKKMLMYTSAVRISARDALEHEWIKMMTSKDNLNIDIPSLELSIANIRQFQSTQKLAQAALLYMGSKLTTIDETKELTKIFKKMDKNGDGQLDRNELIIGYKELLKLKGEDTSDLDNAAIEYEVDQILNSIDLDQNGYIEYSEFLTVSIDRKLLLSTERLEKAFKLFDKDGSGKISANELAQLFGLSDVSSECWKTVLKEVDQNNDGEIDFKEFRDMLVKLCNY

COc1ccc2nccc([C@@H](O)CN3CCC(NC(=O)/C=C/c4cc(F)cc(Br)c4)CC3)c2c1
active: growth inhibition [1] 50% | growth inhibition [4] 95%
inactive: inhibition [2] 24% | inhibition [3] 7% | outcome [5] | outcome [6] | outcome [7] | outcome [8]

CN1CCN(c2cc3c(Nc4ccc5c(cnn5Cc5ccccc5)c4)ncnc3cn2)CC1
active: growth inhibition [4] 88%
inactive: growth inhibition [1] 35% | inhibition [2] 9% | inhibition [3] 5% | outcome [5] | outcome [6] | outcome [7] | outcome [8]

CCCCCCOc1ccc(C(=O)NCCC2CCN(CCCCCNC(=O)C=Cc3ccc(Cl)c(Cl)c3)CC2)cc1
inactive: growth inhibition [1] 10% | inhibition [2] 13% | inhibition [3] 0% | outcome [5] | outcome [6] | outcome [7] | outcome [8]
active: growth inhibition [4] 99%

CCCC(=O)Nc1ccc(OCCCN(Cc2ccccc2C(F)(F)F)c2ccc(C#N)c(C(F)(F)F)c2)cc1
inactive: inhibition [2] -5% | inhibition [3] 2% | outcome [5] | outcome [6] | outcome [7] | outcome [8]
active: growth inhibition [1] 79% | growth inhibition [4] 89%

COc1ccc(Nc2nccc(N3CCC(NC(=O)c4cccc(C#N)c4)C3)n2)cc1 (configuration not stated)
inactive: inhibition [2] 6% | inhibition [3] -3% | outcome [5] | outcome [6] | outcome [7] | outcome [8]
active: growth inhibition [1] 93% | growth inhibition [4] 92%

O=c1ccc2ccc(F)c3c2n1CC3CN1CCC(NCc2ccc(-c3cccc(Cl)c3)nc2)CC1 (configuration not stated)
active: growth inhibition [4] 96%
inactive: growth inhibition [1] 33% | inhibition [2] 16% | inhibition [3] 3% | outcome [5] | outcome [6] | outcome [7] | outcome [8]

Cc1nc(-c2cccc(Nc3nccc(NCC(O)c4cccc(C(F)(F)F)c4)n3)c2)cs1 (configuration not stated)
active: growth inhibition [1] 99% | growth inhibition [4] 100%
inactive: inhibition [2] 14% | inhibition [3] 0% | outcome [5] | outcome [6] | outcome [7] | outcome [8]

NC(=O)c1cccc(C(=O)Nc2ccc(-c3cccc(-c4nc5ccc(C(F)(F)F)cc5[nH]4)c3)cc2)c1
inactive: inhibition [3] -2% | outcome [5] | outcome [6] | outcome [7] | outcome [8]
active: growth inhibition [1] 86% | inhibition [2] 74% | growth inhibition [4] 100%

CCNc1cc(C)nc(Nc2ccc(NC(=O)c3ccccc3Br)cc2)n1
active: growth inhibition [1] 56% | growth inhibition [4] 100%
inactive: inhibition [2] 46% | inhibition [3] -3% | outcome [5] | outcome [6] | outcome [7] | outcome [8]

Cc1cc(C)c(NC(=O)NC2CCN(CCCCCNC(=O)/C=C/c3ccc(Cl)c(Cl)c3)C2)c(C)c1 (configuration not stated)
active: growth inhibition [4] 99%
inactive: growth inhibition [1] 48% | inhibition [2] 23% | inhibition [3] 1% | outcome [5] | outcome [6] | outcome [7] | outcome [8]

Cc1[nH]c(C)c(-c2ccc(Oc3ccc(F)cc3)cc2)c(=O)c1Cl
inactive: inhibition [2] 14% | inhibition [3] 4% | outcome [5] | outcome [6] | outcome [7] | outcome [8]
active: growth inhibition [1] 98% | growth inhibition [4] 99%

O=C(N[C@H]1CCN(Cc2ccc(OCCN3CCNCC3)c3ccccc23)C1)c1ccc(Cl)c(Cl)c1
active: growth inhibition [1] 99% | inhibition [2] 53% | growth inhibition [4] 100%
inactive: inhibition [3] -2% | outcome [5] | outcome [6] | outcome [7] | outcome [8]

O=C(/C=C/c1ccc(Cl)c(Cl)c1)NCCCCCN1CCC(CCNC(=O)/C=C/c2ccc(Cl)c(Cl)c2)CC1
active: growth inhibition [1] 56% | inhibition [2] 68% | growth inhibition [4] 101%
inactive: inhibition [3] -5% | outcome [5] | outcome [6] | outcome [7] | outcome [8]

O=C(CN1CCC2(CCC1=O)CC(=O)c1ccccc1O2)NCCN1CCOCC1 (configuration not stated)
active: growth inhibition [4] 101%
inactive: growth inhibition [1] -4% | inhibition [2] 6% | inhibition [3] -4% | outcome [5] | outcome [6] | outcome [7] | outcome [8]

Cc1ccc(-n2nc3ccc(NC(=O)c4ccc([N+](=O)[O-])o4)cc3n2)cc1C
active: growth inhibition [1] 95% | growth inhibition [4] 94%
inactive: inhibition [2] 20% | inhibition [3] -3% | outcome [5] | outcome [6] | outcome [7] | outcome [8]

Cc1ccc(C(=O)Cn2nc(-c3ccc(C)c(S(=O)(=O)N4CCCC4)c3)ccc2=O)cc1
inactive: inhibition [2] -1% | inhibition [3] -3% | outcome [5] | outcome [6] | outcome [7] | outcome [8]
active: growth inhibition [1] 70% | growth inhibition [4] 94%

CCOc1ccc2nc(C)cc(NN=Cc3ccccc3Cl)c2c1
inactive: inhibition [2] 11% | inhibition [3] -4% | outcome [5] | outcome [6] | outcome [7] | outcome [8]
active: growth inhibition [1] 100% | growth inhibition [4] 101%

CN1CCC(N2CCN(Cc3cccc(-c4ccc(-c5nc6ccc(C(F)(F)F)cc6[nH]5)cc4)c3)CC2)CC1
inactive: inhibition [3] 4% | outcome [5] | outcome [6] | outcome [7] | outcome [8]
active: growth inhibition [1] 91% | inhibition [2] 100% | growth inhibition [4] 101%

CC(C)C(=O)NC(c1ccc(N(C)C)cc1)c1cc(Cl)c2cccnc2c1O (configuration not stated)
inactive: inhibition [3] 2% | outcome [5] | outcome [6] | outcome [7] | outcome [8]
active: growth inhibition [1] 64% | inhibition [2] 61% | growth inhibition [4] 87%

COc1cc2c(cc1OCCN1CCC(N)CC1)N(C(=O)/C=C/c1ccccc1Cl)CC2
inactive: growth inhibition [1] 18% | inhibition [2] 19% | inhibition [3] -7% | outcome [5] | outcome [6] | outcome [7] | outcome [8]
active: growth inhibition [4] 91%

O=C(Nc1cccc(CN2CCCN(CC3CCCCC3)CC2)c1)c1cc2ccccc2s1
inactive: growth inhibition [1] 15% | inhibition [2] 29% | inhibition [3] 0% | outcome [5] | outcome [6] | outcome [7] | outcome [8]
active: growth inhibition [4] 96%

CC12CCC(C(=O)N(CC(O)Cn3c4ccc(Cl)cc4c4cc(Cl)ccc43)C1=O)C2(C)C (configuration not stated)
inactive: inhibition [2] -1% | inhibition [3] -5% | outcome [5] | outcome [6] | outcome [7] | outcome [8]
active: growth inhibition [1] 99% | growth inhibition [4] 100%

CCc1cc(Br)c(CNCCCNc2cc(=O)c3ccccc3[nH]2)s1
active: growth inhibition [4] 90%
inactive: growth inhibition [1] 45% | inhibition [2] 6% | inhibition [3] -10% | outcome [5] | outcome [6] | outcome [7] | outcome [8]

CCCn1c(Sc2ccc(C#N)c([N+](=O)[O-])c2)nnc1-c1ccc(OC)cc1
active: growth inhibition [1] 95% | growth inhibition [4] 94%
inactive: inhibition [2] -6% | inhibition [3] -2% | outcome [5] | outcome [6] | outcome [7] | outcome [8]

CC1=C(C(=O)OC(C)C)C(c2ccccc2Cl)C2=C(CC(c3ccccc3)CC2=O)N1 (configuration not stated)
active: growth inhibition [1] 84% | growth inhibition [4] 93%
inactive: inhibition [2] 15% | inhibition [3] 1% | outcome [5] | outcome [6] | outcome [7] | outcome [8]

Cc1ccc(N2C(N)=NC(N)=NC2(C)C)cc1
inactive: growth inhibition [1] 20% | inhibition [2] 43% | inhibition [3] 0% | outcome [5] | outcome [6] | outcome [7] | outcome [8]
active: growth inhibition [4] 96%

O=C(Nc1ccc(Cl)cc1)c1ccc(CN2CCCN(Cc3cccc(O)c3)CC2)cc1
inactive: inhibition [3] 4% | outcome [5] | outcome [6] | outcome [7] | outcome [8]
active: growth inhibition [1] 69% | inhibition [2] 52% | growth inhibition [4] 100%

COc1cc2c(cc1C(F)(F)F)N(C(=O)Nc1cc(Br)cc(-c3cccnc3)c1)CC2
active: growth inhibition [4] 96%
inactive: growth inhibition [1] 34% | inhibition [2] 8% | inhibition [3] -1% | outcome [5] | outcome [6] | outcome [7] | outcome [8]

Cc1ccccc1C1CCN(C2CCC(NC(=O)C3=Cc4cc(Cl)ccc4OC3)CC2)CC1 (configuration not stated)
inactive: inhibition [3] 0% | outcome [5] | outcome [6] | outcome [7] | outcome [8]
active: growth inhibition [1] 99% | inhibition [2] 51% | growth inhibition [4] 100%

O=C(Nc1ccc(-c2cccc(-c3nc4ccccc4[nH]3)c2)cc1)N[C@@H]1C[C@H]1c1ccccc1
active: inhibition [2] 63% | growth inhibition [4] 84%
inactive: growth inhibition [1] 6% | inhibition [3] -2% | outcome [5] | outcome [6] | outcome [7] | outcome [8]

Cc1cccc2[nH]c(-c3cccc(-c4cccc(CNCCc5cccn5C)c4)c3)nc12
active: growth inhibition [4] 91%
inactive: growth inhibition [1] 49% | inhibition [2] 4% | inhibition [3] 2% | outcome [5] | outcome [6] | outcome [7] | outcome [8]

O=C(Cc1cnc[nH]1)Nc1ccc(-c2ccc(-c3nc4ccc(C(F)(F)F)cc4[nH]3)s2)cc1
inactive: inhibition [2] 48% | inhibition [3] 0% | outcome [5] | outcome [6] | outcome [7] | outcome [8]
active: growth inhibition [1] 99% | growth inhibition [4] 101%

CCCCCCNc1cc(C)nc2ccc(OC)cc12
active: growth inhibition [1] 94% | growth inhibition [4] 100%
inactive: inhibition [2] 19% | inhibition [3] -2% | outcome [5] | outcome [6] | outcome [7] | outcome [8]

O=C(NCCCN1CCC(NC(=O)c2ccc(-c3cccnc3)cc2)CC1)c1ccc(Cl)c(Cl)c1
inactive: growth inhibition [1] 23% | inhibition [2] 17% | inhibition [3] -5% | outcome [5] | outcome [6] | outcome [7] | outcome [8]
active: growth inhibition [4] 94%

CS(=O)(=O)c1ccccc1CNC(=O)c1cccc(-c2ccc(-c3nc4ccc(C(F)(F)F)cc4[nH]3)cc2)c1
inactive: growth inhibition [1] 7% | inhibition [3] 3% | outcome [5] | outcome [6] | outcome [7] | outcome [8]
active: inhibition [2] 86% | growth inhibition [4] 95%

O=C(/C=C/c1ccc(Cl)c(Cl)c1)NCCCCCN1CCCN(C(=O)Nc2cc(Cl)cc(Cl)c2)CC1
active: inhibition [2] 53% | growth inhibition [4] 96%
inactive: growth inhibition [1] 4% | inhibition [3] 6% | outcome [5] | outcome [6] | outcome [7] | outcome [8]

CN1CCN(Cc2ccc(-c3ccc4c(Nc5cc(O)c(F)cc5Cl)ccnc4c3)o2)CC1
inactive: inhibition [2] 27% | inhibition [3] 3% | outcome [5] | outcome [6] | outcome [7] | outcome [8]
active: growth inhibition [1] 99% | growth inhibition [4] 101%

O=C(NC1CCCC1)c1cc2c(=O)n3ccccc3nc2nc1NCCc1ccccc1
active: growth inhibition [1] 61% | growth inhibition [4] 101%
inactive: inhibition [2] 19% | inhibition [3] 2% | outcome [5] | outcome [6] | outcome [7] | outcome [8]

c1ccc2cc3c(Nc4ccc(N5CCCCCC5)cc4)ccnc3cc2c1
active: growth inhibition [1] 76% | growth inhibition [4] 94%
inactive: inhibition [2] 10% | inhibition [3] 1% | outcome [5] | outcome [6] | outcome [7] | outcome [8]
